Reference: PubChem BioAssay (Tox21)
Values joined by “and” are separate entries in the source; they are usually repeats but may differ in a detail not shown here. Equal entries are not always repeated. Results filed as inconclusive are left out. Entries that show only a call come without a potency. More than one record can exist for a structure, and the calls need not agree. Active and inactive are the calls of the source. The call rests on the fitted dose curve.

Test: Nuclear factor erythroid 2-related factor 2/antioxidant responsive element (Nrf2/ARE) small molecule agonists: luciferase reporter gene qHTS assay in human keratinocytes (AID 1919969); further: nearly all actives have a fitted effect of over 35% in size
Potency means the concentration at half of the fitted maximal effect.

Row | SMILES | Potency
1 | COc1ccc(-c2coc3cc(O)cc(O)c3c2=O)cc1 | inactive
2 | Fc1ccccc1-c1ccccc1 | inactive
3 | CCCCCCCN | inactive
4 | O=C(O)c1ccccc1S | inactive
5 | C=CCS(=O)(=O)O | inactive
6 | O[C@@H]([C@H](O)[C@H](O)CBr)[C@H](O)CBr | inactive
7 | OCCN1CCN(CCCN2c3ccccc3C=Cc3ccccc32)CC1 | inactive
8 | CNC(=O)[C@H]1O[C@@H](n2cnc3c(NCc4cc(Cl)ccc4OCc4cc(C)no4)ncnc32)[C@H](O)[C@@H]1N | inactive
9 | O=C(O)c1ccco1 | inactive
10 | CCN1CCc2nc(N)oc2CC1 | inactive
11 | CC(=O)OCC(=O)Nc1cc(C#N)cc(NC(=O)COC(C)=O)c1Cl | inactive
12 | CC(=O)c1sc(C)nc1C | inactive
13 | CCCCCCCCO[C@@H]1O[C@H](CO)[C@@H](O)[C@H](O)[C@H]1O | inactive
14 | Cc1ccccc1C | inactive
15 | CCC(C)SSC(C)CC (stereo unspecified) | inactive
16 | C1CCCCC1 | inactive

Row | SMILES | Potency
17 | CO[Si](C)(C)OC | inactive
18 | C=CC(C)(CCC=C(C)C)OC(=O)CC (stereo unspecified) | inactive
19 | O=S(=O)(O)CCN1CCN(CCO)CC1 | inactive
20 | Cc1ccc(C)o1 | inactive
21 | CCCCOC(=O)CCS | inactive
22 | CCOc1ncc(F)c(=O)[nH]1 | inactive
23 | CN(CC1(C)CCCO1)S(=O)(=O)c1ccc(Cl)c(S(N)(=O)=O)c1 (stereo unspecified) | inactive
24 | NCC1CCCC(CN)C1 (stereo unspecified) | inactive
25 | O=C(OCCOCCO)c1ccccc1Nc1cccc(C(F)(F)F)c1 | inactive
26 | CCOc1ccccc1C(N)=O | inactive and 33.5 µM (active)
27 | CN(C)c1ccc2nc3ccc(=[N+](C)C)cc-3sc2c1 | 10.4 µM (active) and 15.4 µM (active) and 13.3 µM (active)
28 | O=c1[nH]c2ccccc2c(=O)n1CCCl | inactive
29 | CSc1ccc(C(=O)c2[nH]c(=O)[nH]c2C)cc1 | inactive
30 | CC(=O)O[C@H]1C[C@@H]2CC[C@@]1(C)C2(C)C | inactive
31 | CNC1(C)C2CCC(C2)C1(C)C (stereo unspecified) | inactive
